Source: PubChem BioAssay (Tox21)
Results filed as inconclusive are left out. A number with no mark means an inactive call. Calls come from the whole dose curve; as a rule, active = well fitted cell-killing curve with a large enough effect in the repeat runs; inconclusive = weak or mixed curves, or effect the other way; inactive = flat fitted curve, though single readings scatter.

Assay: qHTS RealTime-Glo MT Cell Viability Assay in HepG2 cells - 0 hour (AID 1224889); note: nearly all actives have a fitted effect of over 50% in size
Settings: RealTime-Glo luminescence; series mostly up to 76.8 µM; activity change, negative = cytotoxicity: at the top concentration
How it was run: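 Compound treatment began 5 h after plating HepG2 cells (600/well) with NanoLuc luciferase and prosubstrate. Plates stayed at 37 C for 40 h; luminescence was captured at six time points, 0 h through 40 h.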
% is set by controls: 0 for no effect and ±100 for the full control effect.

Row | Structure (SMILES) | activity change, negative = cytotoxicity
1 | O=C(Nc1ccccc1)c1cc(Cl)ccc1O | 2.47%
2 | Cc1ccc(N=Nc2c(O)ccc3ccccc23)c(C)c1 | 0.0549% [at 35.3 µM]
3 | C/C=C/C(=O)OCC(C)C | 12.9%
4 | CC(C)(C)c1cc(CCC(=O)OCCSCCOC(=O)CCc2cc(C(C)(C)C)c(O)c(C(C)(C)C)c2)cc(C(C)(C)C)c1O | -22.6% [at 35.3 µM]
5 | C=Cc1ccncc1 | 3.41%
6 | O=C1CCCCCCCCCCCCCC1 | 0.001%
7 | CCN(CC)c1ccc(N=Nc2ccccc2)cc1 | -7.84%
8 | O=C1CCC/C=C\CCCCCCCCCC1 | -15.4%
9 | Brc1cc(Br)cc(Br)c1 | 8.43%
10 | N#Cc1ccc(C/C(=N/NC(=O)Nc2ccc(OC(F)(F)F)cc2)c2cccc(C(F)(F)F)c2)cc1 | 0.287%
11 | CSc1nnc(C(C)(C)C)c(=O)[nH]1 | 8.47%
12 | CCOC(=O)OC(=O)OCC | 9.91%
13 | CCCCCCCCCC[N+](C)(CCCCCCCCCC)CCC[Si](OC)(OC)OC | -23.7%
14 | c1ccc2c(c1)-c1ccc3ccc4cccc5cc-2c1c3c45 | 0.326% [at 35.3 µM]
15 | O=C(CCCCCCCCc1cccnc1)N1CCC(C=C(c2ccccc2)c2ccccc2)CC1 | -2.08%
16 | CCN(CC)c1ccc(C=O)c(O)c1 | 17%
17 | CC(C=O)c1ccccc1 (configuration not stated) | -4.38%
18 | C=CC(=O)O[C@H]1C[C@@H]2CC[C@@]1(C)C2(C)C | 15.8%
19 | CCC1(C)C(=O)N(Cl)C(=O)N1Cl (configuration not stated) | 4.23%
20 | CC/C=C(\C)C=O | 6.09%
21 | O=C(Nc1ccc([N+](=O)[O-])cc1)Nc1ccc([N+](=O)[O-])cc1 (tested in a mixture with another compound) | 11.9% [at 35.3 µM]
22 | O=C(NCc1ncc(C(F)(F)F)cc1Cl)c1c(Cl)cccc1Cl | 4.04%
